# Screening data deposited in PubChem by National Center for Advancing Translational Sciences (NCATS).
# Shown are actives, neighbours in structure and some others; about 18% of the full set was active somewhere.
# TDP1 cell CPT: growth inhibition of DT40 Tdp1-/-;hTDP1 cells with camptothecin (screen for TDP1 inhibitors). chicken DT40 Tdp1-/-;hTDP1 cells + 20 nM CPT, ATP luminescence, 48 h. Potency, µM (highest dose often 46.2 µM), without a hit: at the top dose activity change, negative = growth inhibition, hits mostly inhibitors. actives 12% (n = 420,000). AID 686979; also: potency is read from the fitted curve at half-maximal effect; nearly all actives have a fitted effect of over 55% in size
#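 Chicken DT40 Tdp1-/- cells stably complemented with human TDP1 were seeded at 400 cells/well in medium containing 20 nM camptothecin, exposed to pin-transferred compounds, and grown at 37 °C for at least 48 hr. Viability was read as ATP luminescence.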
# TDP1 cell noCPT: qHTS for Inhibitors of human tyrosyl-DNA phosphodiesterase 1 (TDP1): qHTS in cells in absence of CPT; DT40 Tdp1-/- hTDP1 cells, no CPT, ATP luminescence, 48 h; Potency, µM (doses to about 46.2 µM), for inactives: top-dose activity change, negative = growth inhibition, actives largely listed as inhibitors; actives 15% (n = 420,000); AID 686978, 2013; also: potency is read from the fitted curve at half-maximal effect; nearly all actives have a fitted effect of over 55% in size
#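 Chicken DT40 Tdp1-/- cells stably complemented with human TDP1 were seeded at 400 cells/well with DMSO in place of 20 nM camptothecin. After compound pinning, cells grew at least 48 hr at 37 °C; viability read by CellTiter-Glo luminescence.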
# TDP1 block: inhibitors of human tyrosyl-DNA phosphodiesterase TDP1; Q9NUW8; recombinant TDP1, AlphaScreen DNA substrate cleavage; Potency, µM (highest dose often 130 µM), without a hit: at the highest dose activity change, negative = inhibition, usual class: inhibitors; actives 0.28% (n = 350,000); AID 485290; also: potency is read from the fitted curve at half-maximal effect; nearly all actives have a fitted effect of over 40% in size
# Target sequence (Q9NUW8 whole entry, looked up): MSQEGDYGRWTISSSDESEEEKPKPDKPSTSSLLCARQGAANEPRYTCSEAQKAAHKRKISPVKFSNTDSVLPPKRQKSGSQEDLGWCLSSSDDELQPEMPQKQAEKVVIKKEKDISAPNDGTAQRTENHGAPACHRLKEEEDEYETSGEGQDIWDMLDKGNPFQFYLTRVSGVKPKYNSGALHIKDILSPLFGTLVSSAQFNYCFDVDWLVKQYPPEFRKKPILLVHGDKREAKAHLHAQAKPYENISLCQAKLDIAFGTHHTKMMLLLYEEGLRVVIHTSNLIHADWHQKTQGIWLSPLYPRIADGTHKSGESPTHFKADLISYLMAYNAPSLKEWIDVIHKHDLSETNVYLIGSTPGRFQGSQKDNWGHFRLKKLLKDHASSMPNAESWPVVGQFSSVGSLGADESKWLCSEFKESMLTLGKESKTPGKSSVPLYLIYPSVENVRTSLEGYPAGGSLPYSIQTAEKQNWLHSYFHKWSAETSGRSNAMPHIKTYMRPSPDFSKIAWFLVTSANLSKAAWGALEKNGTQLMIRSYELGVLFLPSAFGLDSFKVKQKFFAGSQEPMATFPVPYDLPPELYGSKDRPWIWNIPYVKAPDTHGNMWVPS
#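 Recombinant E. coli-expressed Tdp1 (1 nM) preincubated with compound 15 min at RT, then 5'-biotin/3'-phosphotyrosine-FITC DNA substrate (15 nM) added for 5 min. AlphaScreen beads (10 ug/ml) added, 10 min RT; tyrosine-FITC cleavage read as signal loss.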
# CtBP-E1A blk: blocks the CtBP interaction with E1A; actives 0.49% (n = 340,000); activity change, % (concentration not given with the values); AID 651724; AlphaScreen GST-E1A/His-CtBP binding, 1536-well; active compounds read low; in the data active = activity change below about -65%; inconclusive = mostly about -30% to -63%
#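 AlphaScreen with 125 nM GST-E1A and 125 nM His-CtBP (5X stocks) in Tris pH 8.0, 300 mM NaCl, BSA, Tween 20, TCEP. Compounds preincubated 2 h at 37 deg C, then glutathione donor/nickel acceptor beads added for 1 h at 37 deg C in dark.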
# Six1-Eya2 inh: Six1/Eya2 interaction inhibition. Q15475+O00167. AlphaScreen GST-Six1/His-Eya2 binding, biochemical; active compounds read low. activity change, % (test concentration not listed). actives 0.56% (n = 360,000). AID 651725; in the data active = activity change below about -65%; inconclusive = mostly about -30% to -63%
#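 AlphaScreen with GST-Six1 and His-Eya2 (5X mix: 250 nM and 500 nM), glutathione donor and nickel acceptor beads; buffer 50 mM Tris pH 8.0, 300 mM NaCl, 1 mM TCEP; 1 h at 37 C in the dark.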
# IL1B secr inh: blocks inflammasome-driven IL-1 beta release; THP-1 LPS/ATP IL-1B secretion, AlphaLISA, 16 h; active compounds read low; activity change, % at 57.5 µM; actives 4.7% (n = 360,000); AID 743279; in the data active = activity change below about -50%; inconclusive = mostly about -30% to -49%
#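 Secreted IL-1B measured by AlphaLISA bead assay after 16 h compound exposure of THP-1 cells; compounds (final up to 57.5 uM) added 1 h before LPS (250 ng/mL) and ATP (1.25 mM) stimulation; lower signal means less secretion.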
# The depositor's hits bear a star; ? = inconclusive; . = no result shown; [ ] = remark or other dose. Unless noted, calls follow the shape of the dose curve; as a rule, active = well fitted curve in the direction sought with a large enough effect; inconclusive = small, poorly fitted or top-dose-only effect, or another doubt; inactive = no such curve, though single readings can be large; an effect the other way counts as inactive or inconclusive. % is scaled to controls: 0 for no effect and ±100 for the full control effect.
SMILES,TDP1 cell CPT,TDP1 cell noCPT,TDP1 block,CtBP-E1A blk,Six1-Eya2 inh,IL1B secr inh
CC(C)C1Nc2ccc(C(=O)NCCCN3CCOCC3)cc2NC1=O (stereo not given),8%,3%,2%,6,8,8
CCn1nc(C)c2c(-c3ccccc3)cc(=O)n(C(C)C(=O)NCc3ccc(C)cc3)c21 (stereo not given),18µM*,?,2%,.,.,.
O=C(/C(=C/O)N=Nc1ccccc1)c1ccc(Cl)cc1,?,?,5%,.,-11,-102*
CC(Oc1ccc(Cl)cc1)c1ccnn1S(=O)(=O)c1ccc(Cl)cc1 (stereo not given),-12%,-14%,-6%,36,28,-21
Cc1ccc(NC(=O)c2cccnc2)cc1C,-18%,-18%,.,4,0,-9
COc1ccc(C2CC(c3ccc4ccccc4c3)=NN2C(=O)CN2CCC(C(N)=O)CC2)cc1 (stereo not given),?,?,9%,-3,-22,-82*
CCc1ccccc1NC1c2ccccc2C(=O)N1Cc1ccco1 (stereo not given),-5%,?,5%,1,-8,5
CC(C)(CN1CCCC1)NS(=O)(=O)c1ccccc1,-2%,10%,.,0,9,0
CC1Cc2ccccc2N1C(=O)Cn1c(=O)oc2cc(S(=O)(=O)NC3CCCC3)ccc21 (stereo not given),?,?,3%,0,6,-52*
CCOc1ccc(S(=O)(=O)N(C)c2ccc(OCC(=O)Nc3ccccc3F)cc2)cc1,?,?,-3%,-6,-10,-5
NS(=O)(=O)c1ccc(NNC(=O)c2cccs2)cc1,1%,-2%,.,-6,3,.
Nc1ccc(CC2SC(=O)NC2=O)cc1 (stereo not given),4%,-5%,2%,0,4,4
Cn1c(=O)c2c(nc(CN3CCN(c4ccccc4)CC3)n2CCN2CCOCC2)n(C)c1=O,-11%,-24%,7%,5,-1,8
COC(=O)CCN(C1CCCCC1)S(=O)(=O)c1ccc(S(=O)(=O)N2CCCCC2)cc1,29µM*,13µM*,3%,43,21,-13
CC1CCCCN1C(=O)c1ccc(OC2CCN(S(=O)(=O)N(C)C)CC2)cc1 (stereo not given),?,10µM*,5%,7,18,-9
CC1Cc2ccccc2N1C(=O)CN1CCN(S(=O)(=O)c2ccc3c(c2)OCCCO3)CC1 (stereo not given),-23%,?,.,-6,1,?
C=CCn1c(SCC(=O)NC(=O)NCC(C)C)nnc1C1CCCCC1,-18%,?,0%,10,0,0
O=C(CP(=O)(c1ccccc1)c1ccccc1)Nc1cccc(CP(=O)(c2ccccc2)c2ccccc2)c1,?,23µM*,6%,-8,-12,?
O=S(=O)(NC1CCCC1)c1ccc(S(=O)(=O)N2CCc3ccccc32)cc1,16µM*,16µM*,0%,3,-1,1
CCOC(=O)c1cc(C#N)c(N2CCN(c3ccccn3)CC2)nc1-c1ccccc1,?,21µM*,-8%,1,9,-22
Cc1ccc(NC(=O)CN2C(=O)CCSc3ccccc32)c(C)c1,.,.,-6%,.,.,.
COc1cc2cnc(-c3ccsc3)c(-c3ccc(F)cc3)c2cc1OC,?,?,2%,-4,0,-14
CN(C)C/C(Cl)=C(\Cl)c1ccccc1,5.2µM*,5.2µM*,0%,9,-2,-5
CCOC(=O)C(C)Oc1ccc(OCc2ccccc2)cc1 (stereo not given),3%,-1%,-3%,6,36,-5
COC(=O)C[C@H]1CC[C@H](NC(=O)Nc2ccccc2F)[C@@H](CO)O1,23µM*,23µM*,.,-2,2,-8
